In the library only some 9.3% were active in any assay of this set; here they are far more common.
NPC1 promoter act – qHTS Assay for NPC1 Promoter Activators; 2.4% of 320,000 active; Potency, µM (top dose mostly 9.22 µM), most hits filed as activators; Huh7 NPC1 promoter luciferase reporter, 24 h; also: nearly all actives have a fitted effect of over 60% in size
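Stably transfected Huh7 (NPC1 promoter→luciferase), 1500 cells/well in Opti-MEM + 10% FBS, 2 h settle, then compound 24 h at 37 °C. Luminescence after 10 min with Amplite reagent.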
SMN2 splice up – qHTS Assay for Enhancers of SMN2 Splice Variant Expression; Potency, µM (highest dose often 46.1 µM), hits mostly activators; AID 1458, 2008; HEK293 SMN2-luciferase splicing reporter, luminescence, 30-36 h; 2.8% of 210,000 active; also: nearly all actives have a fitted effect of over 55% in size
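HEK293 cells carry an SMN2 […]–luciferase reporter in which exon 7 inclusion puts luciferase in frame. Cells were plated 10-12 h before compound addition, then incubated 30-36 h at 37C. ONE-Glo luminescence was read; sodium butyrate at 4.5 mM final served as control.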
ELG1 repair inh – qHTS screen for small molecules that inhibit ELG1-dependent DNA repair in human embryonic kidney (HEK293T) cells expressing luciferase-tagged ELG1. 2.3% of 330,000 active. HEK293T ELG1-luciferase reporter, luminescence, 16 h; DNA damage induced by 5-fluorouridine. Potency, µM (top dose mostly 46.1 µM), hits mostly inhibitors; also: nearly all actives have a fitted effect of over 55% in size
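Step one: seed 2,000 cells per well. Step two: pin-transfer compound or DMSO alongside 5-fluorouridine. Step three: incubate 16 hr, 37 °C, 5% CO2. Step four: add ONE-Glo, wait 30 min, read luminescence.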
FLuc counter – qHTS profiling assay for firefly luciferase inhibitor/activator using purifed enzyme and Km concentrations of substrates (counterscreen for miR-21 project); Potency, µM (top dose mostly 57.5 µM), hits mostly inhibitors; Luciferin 4-monooxygenase (Photinus pyralis), P08659; purified FLuc, Km substrates, luminescence inhibition; 6.9% of 360,000 active; also: nearly all actives have a fitted effect of over 55% in size
Target sequence (P08659 whole entry, looked up): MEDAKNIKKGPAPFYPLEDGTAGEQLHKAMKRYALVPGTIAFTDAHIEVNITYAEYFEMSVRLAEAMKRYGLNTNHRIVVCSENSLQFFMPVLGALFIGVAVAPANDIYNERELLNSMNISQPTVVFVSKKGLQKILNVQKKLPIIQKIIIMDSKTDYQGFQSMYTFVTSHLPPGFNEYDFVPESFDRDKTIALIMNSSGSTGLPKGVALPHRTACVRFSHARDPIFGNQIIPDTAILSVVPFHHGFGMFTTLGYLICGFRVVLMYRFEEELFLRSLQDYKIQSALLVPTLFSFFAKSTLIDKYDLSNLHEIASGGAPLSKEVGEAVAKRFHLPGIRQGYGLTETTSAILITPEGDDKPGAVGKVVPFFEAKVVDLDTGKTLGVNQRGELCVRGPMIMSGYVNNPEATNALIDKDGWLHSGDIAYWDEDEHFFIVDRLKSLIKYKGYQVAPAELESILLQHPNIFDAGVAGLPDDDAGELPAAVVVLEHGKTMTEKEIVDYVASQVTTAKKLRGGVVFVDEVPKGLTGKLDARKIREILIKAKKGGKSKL
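Purified P. pyralis luciferase (10nM final) with 10uM D-luciferin and 10uM ATP (Km levels) in 50mM Tris acetate pH 7.5, 10mM Mg acetate, 0.01% Tween-20, 0.05% BSA; qHTS 6-point titration, ~60 µM downward; luminescence read.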
Rab9 promoter act – qHTS Assay for Rab9 Promoter Activators | Huh7 Rab9 promoter-luciferase reporter, luminescence, 24 h | Potency, µM (top dose mostly 9.22 µM), actives largely listed as activators | 2.8% of 320,000 active | AID 485297, 2010; also: nearly all actives have a fitted effect of over 60% in size
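Rab9 promoter-driven luciferase in stably transfected Huh7 cells; 1500 cells/well rested 2 h, exposed to compound in DMSO for 24 h at 37 °C, 5% CO2. Luminescence read 10 min after adding luciferase reagent at ambient temperature.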
ELG1 genotoxic – qHTS screen for small molecules that induce genotoxicity in human embryonic kidney (HEK293T) cells expressing luciferase-tagged ELG1; HEK293T ELG1-luciferase reporter, luminescence, 16 h; Potency, µM (doses to about 46 µM), most hits filed as activators; 1.3% of 330,000 active; also: nearly all actives have a fitted effect of over 60% in size
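16 hr compound incubation (37 °C, 5% CO2) of HEK293T cells carrying luciferase-tagged ELG1; luciferase then measured by ONE-Glo luminescence after 30 min at RT.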
A number is an active result; – = inactive; ? = inconclusive; · = no result shown. Calls follow the shape of the dose curve; as a rule, active = well fitted curve in the direction sought with a large enough effect; inconclusive = small, poorly fitted or top-dose-only effect, or another doubt; inactive = no such curve, though single readings can be large; an effect the other way counts as inactive or inconclusive.

SMILES	NPC1 promoter act	SMN2 splice up	ELG1 repair inh	FLuc counter	Rab9 promoter act	ELG1 genotoxic
CCCC(=O)C1=C(O)C(c2cccc(Oc3ccccc3)c2)CCC1=O (stereo unspecified)	–	–	18.3µM	?	–	–
CCOC(=O)N1CCC(NC(=O)c2ccc3c(c2)N(Cc2ccccc2)CCS3)CC1	–	–	15µM	–	–	–
c1nc(NCCN2CCOCC2)c2sc3nc(N4CCOCC4)c4c(c3c2n1)CCC4	–	–	23µM	–	–	–
O=C(COC(=O)C12CC3CC(CC(O)(C3)C1)C2)Nc1ccc(Br)cc1F	?	·	?	·	3.5µM	?
Cc1cc(C(=O)Nc2ccccc2)oc1C	?	20µM	?	12µM	2.8µM	?
Cc1ccccc1-c1nc(SCC(=O)NCc2ccc(F)cc2)c2c(=O)n(C)c(=O)n(C)c2n1	·	·	·	–	·	·
CCN1C=C(C(=O)OC)C(c2cccc(OC)c2OC)C(C(=O)OC)=C1	–	–	–	–	–	–
CC(=O)Nc1ccc(Nc2cc(C)nc3c(-c4ccc(Cl)cc4)cnn23)cc1	2.2µM	?	?	–	2.5µM	–
N#CCCN/N=C(/Cc1nc2ccccc2[nH]1)c1cccc(Cl)c1	–	0.562µM	–	?	–	–
O=C1COc2ccc(C(=O)COC(=O)/C=C/c3ccc(Br)o3)cc2N1	–	·	?	–	–	–
COc1cccc(/C=N/NC(=O)CSc2nnc(C)n2-c2ccccc2)c1O	–	–	–	17µM	–	–
O=S(=O)(Nc1nc2ccccc2nc1N1CCN(c2ccccc2F)CC1)c1ccc(Cl)cc1	–	–	18µM	–	–	–
COc1ccc(NC(=O)NC2CCCc3ccccc32)cc1OC (stereo unspecified)	?	·	?	?	–	6.51µM
CCOc1ccc(-c2nnc(SCC(=O)Nc3ccccc3C(F)(F)F)o2)cc1	·	·	·	–	·	·
COc1ccccc1N1CCN(/N=C/c2cc(OC)c(O)c(OC)c2)CC1	–	–	–	?	–	–
O=C(COc1ccc2ccccc2c1)Nc1ccc(Cc2ccncc2)cc1	–	–	–	–	–	–
O=C(/C=C/c1ccc2c(c1)OCO2)Nc1nncs1	2.2µM	·	–	2.1µM	2µM	?
CCCCNC(=O)CNC(=O)c1nn(-c2ccc(OC)cc2)c(=O)c2ccccc12	–	·	–	–	–	–
C=CS(=O)(=O)N(Cc1ccc(Cl)c(Cl)c1)C[C@@H](O)CO	·	·	9.2µM	·	·	–
CN1/C(=C\C(=O)c2cccs2)Sc2ccccc21	?	·	?	1.51µM	3.55µM	?
Cc1ccc(C2N(c3ccc(Cl)cc3)C(=O)N3CCCN23)cc1 (stereo unspecified)	–	·	–	–	–	–
CCOC(=O)N1CCN(C(=O)CSc2nc(-c3cccc(C)c3)ns2)CC1	–	–	–	16.9µM	–	–
CN(Cc1ccccc1)C(=O)c1cc(-c2ccc(Br)cc2)on1	–	?	?	15µM	?	–
COc1cccc(C(=O)N=c2sc3c(C)ccc(OC)c3n2C)c1	0.71µM	2.8µM	?	0.67µM	0.71µM	0.65µM
COc1ccc2c(c1)C1=NN(/C(C)=C\C(C)=O)C(c3ccccc3)C1CC2 (stereo unspecified)	–	–	?	19µM	–	–
SMILES	NPC1 promoter act	SMN2 splice up	ELG1 repair inh	FLuc counter	Rab9 promoter act	ELG1 genotoxic
Cc1ccc(Cl)cc1NC(=O)Nc1cccc(OCc2cc(=O)n3ccccc3n2)c1	·	·	·	–	·	·
C[C@@H](OC(=O)c1[nH]cnc1C(=O)NCc1ccc(CNC(=O)OC(C)(C)C)cc1)c1ccccc1	·	·	13µM	·	·	–
COc1cc(C(=O)NC2=NCCS2)cc(OC)c1OC	–	?	?	–	–	–
CC(=O)OCC#CCSc1nnc(-c2cccc(Br)c2)o1	·	–	·	–	·	·
CCn1ccc2c(OCC(=O)Nc3ccccc3C)cccc2c1=O	·	·	·	–	·	·
CNC(=O)c1ccc(NC(=O)CC23CC4CC(CC(C4)C2)C3)cc1	–	·	9.2µM	–	–	–

Compound activity deposited in PubChem by National Center for Advancing Translational Sciences (NCATS).
